Experimental data: ChEMBL document CHEMBL4513148, “CO-ADD screening of Stellenbosch University (South Africa) compounds”
Results with a measured potency or affinity are listed apart.

What was measured:
Staphylococcus aureus = settings: Concentration 32 ug.mL-1; ASSAY_TEST Inhibition of Bacterial Growth; detection method Absorption (OD600); MEDIA CAMHB; plate type 384well; NBS; CORNING #3640; time 18 hr
Escherichia coli = settings: Concentration 32 ug.mL-1; ASSAY_TEST Inhibition of Bacterial Growth; detection method Absorption (OD600); MEDIA CAMHB; plate type 384well; NBS; CORNING #3640; time 18 hr

Compound	Inhibition (Staphylococcus aureus)	Inhibition (Escherichia coli)
CC(C)(CO)[C@H](O)C(=O)NCc1cn(C[C@H]2O[C@@H](n3ccc(N)nc3=O)[C@H](O)[C@@H]2O)nn1	13.05%	-11.94%
CC(C)(CO)[C@@H](O)C(=O)N/C=C/C(=O)NCCc1ccccc1	31.24%	-5.06%
CC(C)(CO)[C@H](O)C(=O)NCCC(=O)NCc1cn(C[C@H]2O[C@@H](n3ccc(N)nc3=O)[C@H](O)[C@@H]2O)nn1	2.11%	-13.27%
CC(C)(CO)[C@@H](O)C(=O)NCCC(=S)NCCc1ccccc1	10.96%	-8.24%
CC(C)(CO)[C@H](O)C(=O)NCCc1cn(C[C@H]2O[C@@H](n3ccc(N)nc3=O)[C@H](O)[C@@H]2O)nn1	-0.66%	-7.3%
C#CCNC(=O)[C@H](O)C(C)(C)CO	0.74%	3.62%
CC(C)(CO)[C@@H](O)C(=O)NCCC(=O)NNCc1ccccc1	15.8%	-5.42%
CC(C)(COP(=O)(O)O)[C@@H](O)C(=O)NCCC(=O)NCCc1ccccc1	15.25%	-8.26%
CCCCCCNNC(=O)CCNC(=O)[C@H](O)C(C)(C)CO	13.79%	-4.33%
CCCCCCCNS(=O)(=O)CCNC(=O)[C@H](O)C(C)(C)CO	15.67%	-4.61%
CC(CC(=O)NCCc1ccccc1)NC(=O)[C@H](O)C(C)(C)CO (stereo partly specified)	13.65%	-6.39%
CC(C)(CO)[C@H](O)C(=O)NCCC(=O)OCc1cn(C[C@H]2O[C@@H](n3ccc(N)nc3=O)[C@H](O)[C@@H]2O)nn1	8.97%	-9.8%
CC(C)(CO)C(O)C(=O)NCCCOP(=O)(O)OCC1OC(n2ccc(N)nc2=O)C(O)C1O (stereo unspecified)	-4.3%	-11.28%
CCCCCCCNC(=S)CCNC(=O)[C@H](O)C(C)(C)CO	14.7%	-4.19%
CC(C)(CO)[C@H](O)C(=O)NCCCc1cn(C[C@H]2O[C@@H](n3ccc(N)nc3=O)[C@H](O)[C@@H]2O)nn1	12.15%	-9.07%
CC(C)(C)C(O)C(=O)NCCC(=O)NCCc1ccccc1 (stereo unspecified)	10.92%	-6.19%
CC(C)(CN)C(O)C(=O)NCCC(=O)NCCc1ccccc1 (stereo unspecified)	10.68%	-6.66%
CCCCCCCNC(=O)CCNC(=O)C(O)C(C)(C)C (stereo unspecified)	18.01%	-4.21%
